# Reference: PubChem BioAssay (NCATS)
# Records with an inconclusive call do not appear. Entries that show only a call come without a potency. Activity calls are given as the source filed them. Calls come from the whole dose curve; as a rule, active = well fitted cell-killing curve with a large enough effect; inconclusive = small, poorly fitted or top-dose-only effect, or effect the other way; inactive = flat fitted curve, though single readings scatter.
# Test system: Tov-21-G
# Experiment: Primary qHTS to identify gynecologic anti-cancer compounds using libraries of approved drugs and bioactive compounds (AID 1345084); note: nearly all actives have a fitted effect of over 55% in size
# Details: Gynecologic cancer cell panel viability, ATPlite luminescence, 48 h; series mostly up to 57.5 µM
# Summary of the method: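 In this quantitative HTS, cell killing is estimated from loss of ATP-dependent luciferase light. Cells see five compound concentrations over a 48 h exposure.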
# Potency is the fitted concentration of half-maximal effect.
row,SMILES,Potency
1,COc1cccc(-c2cn(-c3ccc(CCN4CCC(O)CC4)cc3)c3ncnc(N)c23)c1,17.8 µM (active)
2,CCOc1cc(C(C)(C)C)ccc1C1=NC(C)(c2ccc(Cl)cc2)C(C)(c2ccc(Cl)cc2)N1C(=O)N1CCN(CCCS(C)(=O)=O)CC1 (centres undefined),15.8 µM (active)
3,Cc1cc2c(F)c(Oc3ncnn4cc(OCC(C)OC(=O)C(C)N)c(C)c34)ccc2[nH]1 (centres undefined),inactive
4,C[C@@]12C(=O)N(c3ccc(C(=O)Nc4cccc5cccnc45)cc3)C(=O)[C@@H]1[C@@H]1C=C[C@H]2C1,inactive
5,Nc1nc(Nc2ccc3c(c2)CCC(N2CCCC2)CC3)nn1-c1cc2c(nn1)-c1ccccc1CCC2 (centres undefined),22.4 µM (active)
6,CC1CCCC(O)CC(=O)c2c(O)cc(O)cc2CC(=O)O1 (centres undefined),inactive
7,C=C(C)C(=O)OC1CC2(C)OC(=CC2=O)C(=C)CC2OC(=O)C(=C)C12 (centres undefined),4.47 µM (active)
8,COc1cc(CCC2=NN=C(NC(=O)c3ccc(N4C[C@@H](C)N[C@@H](C)C4)cc3)C2)cc(OC)c1,22.4 µM (active)
9,COc1c(C(O)CC(C)C)ccc2c1C(=O)OCc1cc(C)cc(O)c1O2 (centres undefined),inactive
10,C[C@@H]1C[C@H](C)CN(CCC(=O)Nc2ccc(Br)cc2)C1,inactive
11,C=CC(C)(O)CC/C=C(/C)COC(=O)C(C)C1CCC(C)(C=C)O1 (centres undefined),inactive
12,NC(=O)N1CCC(CC(=O)N2CCC(C3c4ncc(Br)cc4CCc4cc(Cl)cc(Br)c43)CC2)CC1 (centres undefined),inactive
13,NC(=O)CCCSc1nc(N)nc(-c2c(Cl)cc3c4c(cccc24)COC3)n1,1 µM (active)
14,c1ccc(-c2cnn3cc(-c4ccc(OCCN5CCOCC5)cc4)cnc23)cc1,inactive
